A selection: hits, their analogues and other compounds. The true share with any hit is near 1.8%.
A3A deaminase – APOBEC3A ssDNA deaminase inhibitors, primary screen, selectivity assay for APOBEC3G inhibitor project, biochemical, FAM/TAMRA oligo cleavage fluorescence. DNA dC->dU-editing enzyme APOBEC-3A (Homo sapiens), P31941. AID 493011, 2011. recombinant A3A, FAM/TAMRA ssDNA deamination fluorescence. inhibition, % at 20 µM. 330,000 tested, 0.41% active;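 active = at least 40% inhibition at 20 µM here, with at most 30% in a related deaminase screen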;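 note: plate controls were A3A with DMSO for no effect and wells lacking A3A enzyme for full effect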
beta cell repl – inducers of MIN6 beta-cell proliferation, primary screen, ATP luminescence, uHTS; MIN6 cells proliferation, ATPlite luminescence, 48 h; cells starved in 0.2% serum; 100% = growth in 10% serum; proliferation, % at 10 µM; 330,000 tested, 0.29% active;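 active = compounds whose signal lies at least 3.5 SD above the mean of all wells on their plate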;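 note: 0% = DMSO-treated cells in low-serum medium and 100% = 10% serum control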
CendR NRP1 mod – modulators of CendR peptide binding to NRP-1, primary screen, biochemical, fluorescence polarization, uHTS; Neuropilin-1 (Homo sapiens), O14786; FAM-RPARPAR peptide binding to NRP-1; inhibition, % at 25 µM; 360,000 tested, 0.85% active; AID 602438, 2012;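 active = inhibition or corrected inhibition above about 18%, plus a signal ratio from 0.5 to 1.5, limit read from the data, passing the limit was not always enough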
Target sequence (O14786 whole entry, looked up): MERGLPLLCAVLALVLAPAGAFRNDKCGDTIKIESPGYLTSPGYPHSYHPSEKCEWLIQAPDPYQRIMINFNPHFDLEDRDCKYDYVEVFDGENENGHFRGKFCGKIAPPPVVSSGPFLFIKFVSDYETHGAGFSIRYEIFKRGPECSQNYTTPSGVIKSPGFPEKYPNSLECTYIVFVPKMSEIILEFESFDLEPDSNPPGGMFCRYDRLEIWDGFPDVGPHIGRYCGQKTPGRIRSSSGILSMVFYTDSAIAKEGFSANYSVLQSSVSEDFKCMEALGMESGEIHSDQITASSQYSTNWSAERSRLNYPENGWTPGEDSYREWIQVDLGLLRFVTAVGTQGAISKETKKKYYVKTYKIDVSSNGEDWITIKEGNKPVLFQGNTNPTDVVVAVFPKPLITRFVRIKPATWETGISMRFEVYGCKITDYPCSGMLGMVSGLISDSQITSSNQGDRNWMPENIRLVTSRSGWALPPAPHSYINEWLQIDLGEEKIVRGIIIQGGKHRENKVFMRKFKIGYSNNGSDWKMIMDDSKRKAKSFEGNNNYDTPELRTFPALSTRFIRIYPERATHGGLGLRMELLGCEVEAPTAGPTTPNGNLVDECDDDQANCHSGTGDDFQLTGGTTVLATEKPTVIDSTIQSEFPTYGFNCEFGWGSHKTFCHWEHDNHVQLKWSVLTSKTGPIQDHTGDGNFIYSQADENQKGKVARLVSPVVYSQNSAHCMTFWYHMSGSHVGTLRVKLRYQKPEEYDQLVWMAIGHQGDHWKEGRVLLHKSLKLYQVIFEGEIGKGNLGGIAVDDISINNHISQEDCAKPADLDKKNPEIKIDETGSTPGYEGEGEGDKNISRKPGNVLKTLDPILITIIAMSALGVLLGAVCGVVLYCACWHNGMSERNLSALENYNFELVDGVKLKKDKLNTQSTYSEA
VLA-4 inh – inhibition in human VLA-4 binding assay, primary screen, VLA-4 allosteric modulator project, MLPCN library, flow cytometry, VLA-4 expressing cells | ligand binding flow cytometry | inhibition, % (about 7 µM as worked out from the volumes in the protocol) | 330,000 tested, 0.2% active | Integrin alpha-4 (Homo sapiens), P13612; in the data active = inhibition above about 50%
A3G deaminase – APOBEC3G DNA deaminase inhibitors, primary screen, biochemical, fluorescence, single-stranded DNA substrate, uHTS. DNA dC->dU-editing enzyme APOBEC-3G (Homo sapiens), Q9HC16. recombinant A3G, ssDNA deamination FAM/TAMRA fluorescence. inhibition, % at 20 µM. 330,000 tested, 0.28% active. AID 493012, 2011;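 active = inhibition of at least 40% at 20 µM, with no more than 30% in the related APOBEC3A deaminase screen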;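 note: plate controls were DMSO wells with A3G for no effect and wells lacking A3G enzyme for full effect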
APOBEC3G confirm – APOBEC3G deaminase inhibitor retest, confirmation, biochemical, fluorescence, single-stranded DNA substrate, single concentration. shares compounds with A3G deaminase. recombinant A3G ssDNA deaminase, UDG/FAM-TAMRA fluorescence. inhibition, % at 20 µM. 890 tested, 72% active;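 active = inhibition reaching a set limit in any replicate at 20 µM, the limit being 80% of the first screen's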
UDG ctr A3G – E. coli UDG inhibitors, confirmation, counter-screen for APOBEC3G inhibitor project, biochemical, single concentration, fluorescence, FAM/TAMRA oligo; shares compounds with A3G deaminase; UDG counterscreen; inhibition, % at 20 µM; 710 tested, under 10 active; AID 504715, 2011;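 active = compounds giving 40% or more inhibition at 20 µM in any one of the three replicates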;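 note: plate controls were DMSO wells with UDG and oligo for no effect and DMSO wells lacking both for full effect; inhibitors lower the FAM signal released by uracil excision and alkaline cleavage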
* marks the source's active call; other numbers are inactive results.

`Nc1nc2cc(S(=O)(=O)N3CCOCC3)ccc2o1` gave A3A deaminase 2, beta cell repl -5, CendR NRP1 mod 18, VLA-4 inh 14, A3G deaminase 46*, APOBEC3G confirm 43* and UDG ctr A3G -5.
C/C(=N\NC1=NCCN1)c1ccccc1 was read as A3A deaminase 0, beta cell repl -2, CendR NRP1 mod 0, VLA-4 inh 7 and A3G deaminase -5.
`C#CCOCCOCCOCCNc1nc(N2CCN(C(=O)CCCCCCCCCCNC(=O)[C@H](CCCCN)n3cc(C)nn3)CC2)nc(N2CCN(C(=O)CCCCCCCCCCNC(=O)[C@H](CCCN=C(N)N)n3cc(C[C@@H](C)CC)nn3)CC2)n1` gave A3A deaminase 1, beta cell repl -8, VLA-4 inh -16 and A3G deaminase 1.
Screening CCCCc1n[nH]c2c1/C(=N/O)CC(C)(C)C2 returned A3A deaminase 3, beta cell repl -2, CendR NRP1 mod 11, VLA-4 inh 6 and A3G deaminase 2.
Screening Cc1ccc(Cn2c(=S)[nH]c3ccc(N4CCOCC4)cc3c2=O)o1 returned A3A deaminase 10, beta cell repl -5, CendR NRP1 mod -3, VLA-4 inh 4, A3G deaminase 59* and APOBEC3G confirm 76*.
O=C(c1ccccc1Cc1ccccc1)N1CCN(S(=O)(=O)c2ccccc2F)CC1 was read as A3A deaminase -1, beta cell repl -2, CendR NRP1 mod 14, VLA-4 inh 11 and A3G deaminase -4.
Screening O=C(NC1CCCCCC1)c1ccc[nH]c1=S returned A3A deaminase -1, beta cell repl -6, CendR NRP1 mod -7, VLA-4 inh 1, A3G deaminase 55*, APOBEC3G confirm 66* and UDG ctr A3G 0.
CC(C)Cc1nnc(NC(=O)CCC(=O)Nc2ccccc2)s1 was read as A3A deaminase -3, beta cell repl 0, CendR NRP1 mod 8, VLA-4 inh -8 and A3G deaminase -4.
For C(#Cc1c(-c2ccsc2)sc2ccccc12)c1ccsc1 the results were A3A deaminase 3, beta cell repl -5, CendR NRP1 mod -3, VLA-4 inh -34 and A3G deaminase -4.
For COc1ccc(N2C(=O)CC(Sc3ncn[nH]3)C2=O)c(OC)c1 (centres undefined) the results were A3A deaminase -5, beta cell repl -4, CendR NRP1 mod -20, VLA-4 inh 25, A3G deaminase 46*, APOBEC3G confirm active and UDG ctr A3G -2.
Screening O=C(COC(=O)C(CO)NS(=O)(=O)c1ccc(Br)cc1)Nc1ccc2c(c1)OCCO2 (centres undefined) returned A3A deaminase -2, beta cell repl -4, CendR NRP1 mod 10, VLA-4 inh 1 and A3G deaminase -8.
Cn1c(O)c(N=NC(=O)CNC(=O)c2ccccc2)c2cc(Br)ccc21 was read as A3A deaminase -4, beta cell repl -1, CendR NRP1 mod -2, VLA-4 inh 5 and A3G deaminase -7.
`CN1CC(=O)Nc2ccc([N+](=O)[O-])cc2C1=O` gave A3A deaminase -4, beta cell repl 0, CendR NRP1 mod -16, VLA-4 inh 0 and A3G deaminase -17.
For O=c1[nH]c(SCc2nc3ccccc3c(=O)n2-c2ccccc2)nc2ccccc12 the results were A3A deaminase 2, beta cell repl 0, CendR NRP1 mod -2, VLA-4 inh 0 and A3G deaminase 0.
For O=C(O)c1ccc(-n2c(-c3ccc(Br)cc3)n[nH]c2=S)cc1 the results were A3A deaminase -6, beta cell repl -3, CendR NRP1 mod 8, VLA-4 inh -2, A3G deaminase 44*, APOBEC3G confirm 65* and UDG ctr A3G -2.
`CC(C)CCn1c(=O)c2ccccc2n2c(=S)[nH]nc12` gave A3A deaminase -5, beta cell repl 1, CendR NRP1 mod -5, VLA-4 inh 17, A3G deaminase 46*, APOBEC3G confirm 86* and UDG ctr A3G -4.
For NC1(C(=O)O)CCCCC1c1ccccc1 (centres undefined) the results were CendR NRP1 mod 16.
C/C(=N\NC(=O)c1cccc(N/N=C(\C)c2cc(O)ccc2O)c1)c1cc(O)ccc1O was read as A3A deaminase -1, beta cell repl -6, CendR NRP1 mod -11, VLA-4 inh 12, A3G deaminase 45*, APOBEC3G confirm 12 and UDG ctr A3G 4.
`CC12C=CC(=O)C=C1CCC1C2C(O)CC2(C)C1CCC2(O)C(=O)CO` (centres undefined) gave CendR NRP1 mod -4.
`Cc1nc2cc(C(=O)O)ccc2n1-c1ccccc1` gave A3A deaminase 0, beta cell repl 0, CendR NRP1 mod 3, VLA-4 inh 24 and A3G deaminase -7.
Screening CNc1ccc(-c2cc(OC)ccc2OC)cn1 returned CendR NRP1 mod -4.
Screening NS(=O)(=O)c1ccc(O)c(NC(=O)c2ccc([N+](=O)[O-])o2)c1 returned A3A deaminase 8, beta cell repl -5, CendR NRP1 mod 9, VLA-4 inh 18, A3G deaminase 64*, APOBEC3G confirm 28* and UDG ctr A3G -13.
`COc1cccc(C2CC(c3ccccc3)Nc3nc(N)nn32)c1` (centres undefined) gave A3A deaminase 0, beta cell repl -3, CendR NRP1 mod 10, VLA-4 inh -20 and A3G deaminase -2.
For Cc1ccccc1C(=O)NCC(=O)NNC(=S)NC(=O)c1ccccc1 the results were A3A deaminase -1, beta cell repl 0, CendR NRP1 mod 0, VLA-4 inh 0, A3G deaminase 43*, APOBEC3G confirm 16 and UDG ctr A3G -23.

Screening results (PubChem)
